Shown are actives, neighbours in structure and some others; about 1.9% of the full set was active somewhere.
PrPC TRFRET – reduces human prion protein on the cell surface; cell surface PrPC, TR-FRET read-out; inhibition, % at 13.8 µM; hit rate 0.43% among 370,000; in the data active means inhibition above about 24%; further: 0% = median of the test wells and 100% = reference compound wells
RecA splice inh – blocks M. tuberculosis RecA intein splicing; AID 2221; hit rate 0.75% among 290,000; cell-free RecA intein splicing, fluorescence; inhibition, % (no concentration beside the values); in the data active means inhibition above about 30%; inconclusive means no clear call, values can overlap the other calls;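 further: 0% = vehicle wells and 100% = reference inhibitor control wells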
Target sequence (P9WHJ3 whole entry, looked up, canonical isoform): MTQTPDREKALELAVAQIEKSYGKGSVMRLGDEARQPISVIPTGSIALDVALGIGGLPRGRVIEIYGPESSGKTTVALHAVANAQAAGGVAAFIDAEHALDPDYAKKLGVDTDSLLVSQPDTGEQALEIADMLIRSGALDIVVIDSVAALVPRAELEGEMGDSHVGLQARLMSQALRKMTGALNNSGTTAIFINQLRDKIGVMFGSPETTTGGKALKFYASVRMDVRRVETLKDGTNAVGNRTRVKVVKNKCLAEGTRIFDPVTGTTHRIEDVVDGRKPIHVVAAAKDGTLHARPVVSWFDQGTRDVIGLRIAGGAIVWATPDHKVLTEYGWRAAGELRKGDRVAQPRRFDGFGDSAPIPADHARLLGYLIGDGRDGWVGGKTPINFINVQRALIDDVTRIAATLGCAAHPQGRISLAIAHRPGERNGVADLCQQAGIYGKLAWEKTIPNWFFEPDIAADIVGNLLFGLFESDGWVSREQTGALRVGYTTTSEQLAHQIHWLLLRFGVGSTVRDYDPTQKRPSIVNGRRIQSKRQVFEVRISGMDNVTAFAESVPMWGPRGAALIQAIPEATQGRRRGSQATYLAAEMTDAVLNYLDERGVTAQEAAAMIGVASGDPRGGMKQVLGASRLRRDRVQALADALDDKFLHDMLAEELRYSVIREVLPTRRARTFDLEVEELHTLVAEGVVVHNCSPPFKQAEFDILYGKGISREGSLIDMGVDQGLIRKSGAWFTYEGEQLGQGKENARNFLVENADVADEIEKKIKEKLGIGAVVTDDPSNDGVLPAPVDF
BJeLR viability – kills HRASV12-expressing BJeLR cells. BJeLR (HRASV12) viability, CellTiter-Glo ATP luminescence, 48 h. inhibition, % (test concentration not listed). hit rate 0.17% among 300,000. AID 1554; in the data active means inhibition above about 50%; inconclusive means no clear call, values can overlap the other calls
PfHsp40 yeast – compounds rescuing yeast from Plasmodium falciparum HSP40 toxicity; AID 504582; hit rate 0.68% among 340,000; S. cerevisiae expressing PfHsp40, growth rescue, ATP luminescence; growth rescue, % at 12.5 µM; in the data active means growth rescue above about 28%, passing the limit was not always enough; inconclusive means no clear call, values can overlap the other calls;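 further: yeast W303a lacking pdr1 and pdr3 grown in galactose medium; growth measured after three days at 30 °C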
PrP UTR inh – inhibition of PrP 5' UTR reporter expression; cell-based PrP 5' UTR mRNA reporter, plate reader; inhibition, % (concentration not given with the values); hit rate 0.35% among 340,000; AID 488862; in the data active means inhibition above about 52%; further: 0 = median of the neutral control wells
SSB-PriA inh – inhibitors of Klebsiella pneumoniae PriA binding to SSB C-terminal tail; AlphaScreen SSBct-PriA binding, biotinylated peptide; inhibition, % at 33 µM; hit rate 0.6% among 430,000; AID 1272365; in the data active means inhibition mostly above about 37%, no sharp cut-off; inactive means mostly below about 20%;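 further: plate controls were negative control peptide for no effect and reference peptide for full effect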
GFP chromo cs – counter-screen: blocks GFP chromophore formation. shares compounds with RecA splice inh. EC50, µM. hit rate 83% among 2,100. cell-free GFP chromophore formation, fluorescence; call rule not given here
* marks the source's active call; other numbers are inactive results; ? = inconclusive; . = not tested or not shown.

SMILES | PrPC TRFRET | RecA splice inh | BJeLR viability | PfHsp40 yeast | PrP UTR inh | SSB-PriA inh | GFP chromo cs
O=C(Cc1cccc(C(F)(F)F)c1)NCc1cccnc1-c1cccs1 | . | . | . | . | . | -9.0 | .
O=C(CCl)NN=C(c1ccccc1)c1ccccc1 | 5.7 | 59.0* | -10.1 | -1.2 | -19.8 | -10.3 | 25.7*
CN(C)c1cc(C(F)(F)F)nc(-c2ccccn2)n1 | 0.2 | 0.9 | 1.1 | -1.6 | -6.9 | -14.1 | .
Cc1cc(-c2ccncc2)nn1CCNC(=O)c1cccc(C#N)c1 | . | . | . | . | . | -4.0 | .
Cc1nnc2ccc(N3CCN(S(=O)(=O)c4ccc(C(F)(F)F)cc4)CC3)nn12 | . | . | . | . | . | -5.0 | .
CCCOc1ccc(CNC(=O)c2ccc(NC(=O)Cn3c(C)cc(C)c(C#N)c3=O)cc2)cc1 | . | . | . | . | . | -6.0 | .
O=C(NCc1cccnc1)/C(=C\c1ccc(-c2cccc(Cl)c2)o1)S(=O)(=O)c1ccccc1 | 14.5 | 53.8* | -4.9 | 0.0 | -5.3 | -4.2 | 35.3*
CCOc1ccc(-n2c(C)cc(C(=O)CCl)c2C)cc1 | 5.3 | 48.3* | 43.9 | 1.4 | -12.7 | 4.0 | 27.9*
Cc1ccccc1N(Cc1cc(=O)[nH]c2ccccc12)C(=O)C(C)C | 0.5 | -1.2 | 2.7 | -1.1 | -14.5 | -13.1 | .
CN1c2ccccc2C(C)(C)C12C=Nc1c(ccc3ccccc13)O2 (stereo unspecified) | -7.5 | 78.9* | 3.0 | 0.2 | -24.8 | -11.7 | 25.1*
CC1=C(CC(=O)c2ccccc2)C(=O)c2ccccc2C1=O | -11.2 | 43.3* | 0.3 | 1.1 | -37.8 | 1.5 | 26.5*
CC(/C=N/NC(=O)Cc1cc(=O)[nH][nH]1)=C\c1ccccc1 | -2.3 | 88.8* | 1.1 | 0.0 | -6.9 | . | 6.73*
O=C1/C(=N\S(=O)(=O)c2cccs2)C([n+]2ccccc2)=C([O-])c2ccccc21 | -35.1 | 41.3* | 8.9 | -1.0 | -9.9 | . | 17.1*
COc1ccccc1Nc1cc2cc(Br)ccc2c(=O)[nH]1 | 1.4 | 46.8* | 15.7 | -0.7 | -36.3 | 6.3 | 7.77*
O=C(COc1cccc(C(F)(F)F)c1)Nc1ccccc1-c1ccc(=O)[nH]n1 | . | . | . | . | . | -8.0 | .
Cc1cccc2sc(N(CCCN(C)C)C(=O)c3ccc(Cl)s3)nc12 | 5.8 | 3.5 | 10.0 | 1.3 | -17.6 | -1.4 | .
CCOc1ccc(/C(O)=C2/C(=O)C(=O)N(c3ccccn3)C2c2ccc(Cl)cc2)c(C)c1 (stereo unspecified) | 13.6 | -0.9 | -1.7 | 9.3 | -14.9 | . | .
O=C(NC[C@H]1CCCN1c1ccccc1)C1(c2ccccc2)CCOCC1 | . | . | . | . | . | 18.0 | .
C=C(C)Cn1c(SCC(=O)Nc2ccccc2)nc2c1c(=O)[nH]c(=O)n2C | . | . | . | . | . | 22.0 | .
Cc1cc(-c2[nH]nc3c2C(c2ccsc2)C(C#N)=C(N)O3)c(C)s1 (stereo unspecified) | 2.7 | 86.3* | -7.6 | -0.4 | -4.9 | -1.4 | 6.58*
COc1cccc(N2CCN(C(=O)c3ccc4c(=O)nc5c(-c6ccccc6)n[nH]n5c4c3)CC2)c1 | . | . | . | . | . | -1.0 | .
O=C(NCCOc1cccc(C(F)(F)F)c1)C1CCCC1 | . | . | . | . | . | -15.0 | .
O=C(COc1ccc(Cl)cc1Cl)NNC(=S)NC(=O)c1ccco1 | 9.6 | -1.6 | -2.3 | 1.1 | -17.3 | -7.2 | .
O=C(NNC(=O)c1ccc2ccccc2c1O)c1ccccc1Cl | 5.8 | 34.6* | 9.0 | 2.4 | -54.7 | -10.4 | >38
Cc1cc(C)c(S(=O)(=O)Nc2cnc(N(C)C)nc2)c(C)c1 | . | . | . | . | . | 2.0 | .
SMILES | PrPC TRFRET | RecA splice inh | BJeLR viability | PfHsp40 yeast | PrP UTR inh | SSB-PriA inh | GFP chromo cs
CC(C)NC(=O)NCCn1nc(C(F)(F)F)n(C)c1=O | . | . | . | . | . | -8.0 | .
Cc1[nH][nH]c(=O)c1C(c1ccc(Br)cc1)c1c(C)[nH][nH]c1=O | -5.9 | 97.5* | -11.3 | -1.5 | -19.1 | 5.2 | 0.807*
COC(=O)CSc1nc2sc3c(c2c(=O)n1C1CCCCC1)CCN(C)C3 | . | 39.1* | -2.2 | . | . | . | >38
Cc1cccc(CSc2nc3c(c(-c4cccs4)c2C#N)CN(C)CC3)c1 | 0.3 | 61.2* | 2.6 | -0.3 | -22.2 | -1.2 | 25.4*
Cc1ccc(N2C(=O)C(Cl)=C(N3CCOCC3)C2=O)cc1Cl | 2.0 | 73.8* | 2.9 | 1.9 | -65.0 | -26.0 | ?
O=C(NCCn1nc(-c2ccccc2)ccc1=O)NC1CCCCC1 | . | . | . | . | . | -12.0 | .
CCCCn1c(NC(=O)c2ccco2)c(S(=O)(=O)c2ccc(C)cc2)c2nc3ccccc3nc21 | 19.6 | 56.8* | 1.8 | 1.2 | -16.7 | -8.4 | ?
CCN(C(=O)c1ccc2c(Cl)c3c(nc2c1)CCC3)c1ccc(C)c(C)c1 | 4.5 | 30.1* | -3.2 | 4.1 | -7.6 | -2.6 | 9.08*
Cc1noc(C2CCN(C(=O)CCCc3ccccc3)CC2)n1 | . | . | . | . | . | 5.0 | .
COc1ccc(C(=O)Nc2cccc(C(=O)NN=Cc3ccc(OC)cc3OC)c2)cc1 | . | . | . | . | . | 11.2 | .
O=C(CN1C(=O)c2ccccc2C1=O)c1ccccc1 | -10.4 | 1.2 | -4.9 | -1.0 | -6.6 | -4.5 | .
CCCCCn1c(NC(=O)c2ccco2)c(S(=O)(=O)c2ccc(C)cc2)c2nc3ccccc3nc21 | -1.4 | 80.0* | 2.6 | -1.4 | -6.5 | 4.6 | >38
CC(=O)OCCNc1cc(SCc2ccco2)c2nonc2c1[N+](=O)[O-] | . | 78.3* | -17.6 | 0.1 | -3.2 | 4.9 | 11*
O=S(=O)(NCCOc1ccc(-c2cccs2)nn1)c1ccc2c(c1)CCCC2 | . | . | . | . | . | 3.0 | .
CC(=O)N(C1=C(N2CCOCC2)C(=O)c2ccccc2C1=O)c1ccc(C(=O)O)cc1 | -40.6 | 61.4* | -14.6 | -0.5 | -0.6 | 6.4 | 19.8*
Cn1cccc1C(O)CNC(=O)Cn1c(=O)oc2ccccc21 (stereo unspecified) | . | . | . | . | . | -27.0 | .
COc1ccc(S(=O)(=O)CCCC(=O)Nc2ccc3sc(C)nc3c2)cc1 | . | . | . | . | . | -13.0 | .
Cn1c(SCC(=O)Nc2ccc3c(c2)OCO3)nnc1-c1ccc(=O)n(C)c1 | . | . | . | . | . | -9.0 | .
COc1ccc(/C=C\C(=O)N(c2ccc(C)cc2)C2C=CS(=O)(=O)C2)cc1 (stereo unspecified) | . | . | . | . | . | -5.0 | .
Cc1ccc(N(C(=O)CCC(=O)Nc2cc(C)on2)C(C(=O)NC2CCCC2)c2cccs2)cc1 (stereo unspecified) | 10.5 | -0.5 | -2.4 | 1.4 | -11.6 | -14.8 | .
O=[N+]([O-])/C(C(Cl)=C(Cl)Cl)=C(/Sc1ccccc1)N1CCCCC1 | 6.0 | 33.7* | -1.8 | 0.7 | -6.8 | -11.6 | >38
Cn1ccnc1Sc1cc(NCCCO)c([N+](=O)[O-])c2nonc12 | -27.7 | 66.9* | 7.6 | 0.9 | -25.3 | -16.0 | 14.2*
Cc1cc(NC(=O)C2CCN(c3ccc(=O)n(C)n3)CC2)on1 | . | . | . | . | . | 0.0 | .
CC(C)CC1C(C#N)=C(N)Oc2n[nH]c(-c3cccs3)c21 (stereo unspecified) | 7.0 | 86.4* | -5.5 | -0.7 | 6.7 | -1.8 | >38
COc1ccc(NC(=O)c2cccc(OS(=O)(=O)N(C)C)c2)cc1 | 9.2 | 6.6 | 1.1 | 1.0 | -30.1 | -0.9 | .
CC(C)(c1ccccc1)c1ccc(OCC2CO2)cc1 (stereo unspecified) | -3.4 | 40.6* | -10.4 | -0.6 | -30.2 | -36.9 | >38

Source: PubChem BioAssay (several laboratories)
